The values that follow come from PubChem BioAssay AID434970 (Sanford-Burnham Center for Chemical Genomics, 2010).

Out of some 11,000 compounds screened, about 310 (2.8%) were called active. No stated cut-off is given here; in the data, active means activity change below about -85%; inactive means the rest. This excerpt belongs to a sample that is enriched for actives.

The test system of the test is intestinal alkaline phosphatase [Mus musculus]. Kind of test: activators of mouse IAP, confirmation, biochemical, luminescence, single concentration (AID 434970). The conditions noted are these: purified mouse IAP, CDP-Star luminescence, 30 min, at 10 µM; activation factor: measured here: IAP activation factor, stronger effect = higher value; activity change, negative = activation: stronger effect = lower value.
With `CCSc1nc(N)c2c(C)c(C)sc2n1`, the activation factor turned out to be 1.11 and the activity change, negative = activation was -10.9% (inactive).
For the compound `C/C(=N\OCC(=O)N/N=C/c1ccccc1O)c1cccs1`, the activation factor turned out to be 1.01 and the activity change, negative = activation was -1.25% (inactive).
On to `CCN(CC)CCCNC(=O)C1c2cc(OC)c(OC)cc2C(=O)N(C)C1c1cccs1` (stereo unspecified), for which the activation factor was determined as 1.04 and the activity change, negative = activation was -4.25% (inactive).
On to `CC1=NN(/C(=N\c2nnc(C)s2)Nc2ccc(C(C)(C)C)cc2)[C@H](c2ccc(C)cc2)S1`, for which the activation factor is 0.976 and the activity change, negative = activation was 2.45% (inactive).
Regarding `COc1ccccc1C(=O)NCCN1CCN(C(=O)c2ccccc2OC)CC1`, the activation factor was determined as 1.1 and the activity change, negative = activation is -10.1% (inactive).
The like results for `COC(=O)c1ccc(NC(=S)NC2CCc3ccccc32)cc1` (stereo unspecified) were, in that order, 1.51 and -50.8% (inactive).
`Cc1cccc(NC(=S)NC2CC3CCCC(C2)N3Cc2cccs2)c1C` (stereo unspecified): the activation factor came out at 1.15 and the activity change, negative = activation is -14.8% (inactive).
On to `CC(Sc1nnc(-c2ccco2)o1)C(=O)Nc1ccc(OC(F)F)cc1` (stereo unspecified), for which the activation factor amounted to 0.893 and the activity change, negative = activation is 10.7% (inactive).
As for `CC(O)c1cccc(NC(=O)Nc2cccc(NC(=O)Nc3cccc(C(C)O)c3)c2)c1` (stereo unspecified), the activation factor came to 1.89 and the activity change, negative = activation was -88.9% (active).
Take `Cc1cc(NC(=O)Nc2cc(C)nn2-c2ccccc2)n(-c2ccccc2)n1`: the activation factor is 0.992 and the activity change, negative = activation is 0.75% (inactive).
For the compound `FC(F)(F)c1cccc(NC(=S)NCC2COc3ccccc3O2)c1` (stereo unspecified), the activation factor worked out at 1.43 and the activity change, negative = activation is -42.8% (inactive).
On to `N#Cc1c2c(c(NCCCN3CCOCC3)n3c1nc1ccccc13)CCC2`, for which the activation factor came out at 0.904 and the activity change, negative = activation was 9.6% (inactive).
The like results for `FC(F)Sc1ccc(NC(=S)NC2CCCCC2)cc1` were, in that order, 1.25 and -24.7% (inactive).
Regarding `Cn1nc(C(=O)Nc2cccc(C(F)(F)F)c2)ccc1=O`, the activation factor was found to be 1.13 and the activity change, negative = activation was -12.9% (inactive).
The like results for `N#CCc1ccc(NC(=O)Nc2cccc(Cl)c2)cc1` were, in that order, 1.88 and -87.6% (inactive).
As for `O=C(OCC1OC2C(Oc3nc(=O)ccn32)C1O)c1ccccc1` (stereo unspecified), the activation factor was 1.02 and the activity change, negative = activation was -1.5% (inactive).
The like results for `Cc1ccc(NC(=O)C2CCN(S(=O)(=O)c3ccc(N4CCCC4=O)cc3)CC2)cc1Cl` were, in that order, 1.79 and -79.3% (inactive).
With `CC(C)[C@H]1COCCS(=O)(=O)N1Cc1ccccc1-c1cccc2c1oc1ccccc12`, the activation factor is 0.927 and the activity change, negative = activation was 7.3% (inactive).
On to `CCCCNC(=O)C(C)N(CCN(C)C)C(=O)CCCN1C(=O)NC(c2ccc(Cl)cc2)C(C(=O)OCc2ccccc2)=C1C` (stereo unspecified), for which the activation factor was found to be 1.19 and the activity change, negative = activation is -18.9% (inactive).
For `COc1cc(O)c2c(c1)OC(C)(C)CC2=O`, in that order: 1.08 and -7.6% (inactive).
For `Cc1cc(=O)n(CCO)c(O)c1C#N`, the activation factor was determined as 1.02 and the activity change, negative = activation is -1.65% (inactive).
Regarding `FC(F)Oc1ccc(NC(=S)NCc2ccccc2)cc1Cl`, the activation factor came out at 1.34 and the activity change, negative = activation is -34.3% (inactive).
With `CCn1nnnc1SCC(=O)Nc1ccc2c(c1)OCO2`, the activation factor was 0.992 and the activity change, negative = activation is 0.8% (inactive).
With `COc1ccc(N2CCN(S(=O)(=O)/C=C/c3ccccc3)CC2)cc1`, the activation factor is 1.07 and the activity change, negative = activation was -7.05% (inactive).
For `Cc1onc(-c2ccccc2)c1C(=O)Nc1ccnn1C1CCCCC1`, in that order: 0.923 and 7.65% (inactive).
With `Cc1c(C(=O)N2CCN(c3ncccn3)CC2)sc2nc3n(c(=O)c12)CCCC3`, the activation factor is 1.11 and the activity change, negative = activation is -11.4% (inactive).
The like results for `Cc1cc(OCC(=O)Nc2cccc(S(=O)(=O)N3CCCCC3)c2)ccc1Cl` were, in that order, 1.81 and -81.3% (inactive).
As for `S=C(NCc1ccc(Cl)cc1Cl)Nc1ccccc1`, the activation factor came out at 1.41 and the activity change, negative = activation is -41% (inactive).
With `CC(C)OC(=O)CSc1nc2cccnc2n1C1CCCCC1`, the activation factor amounted to 0.982 and the activity change, negative = activation was 1.75% (inactive).
The like results for `OC[C@@H]1[C@@H](c2ccc(Cl)cc2)C(c2ccc(F)cc2)=NN1c1ccccc1` were, in that order, 1.79 and -79% (inactive).
The like results for `CCCCNC(=O)Nc1ccc2c(c1)N(C)C(=O)c1ccccc1S2` were, in that order, 2.25 and -124% (active).
For `O=C(Nc1ccc(F)c(Cl)c1)C1CC(=O)n2c(nc3ccccc32)N1` (stereo unspecified), in that order: 2.42 and -142% (active).
For `S=C(NCCC(c1ccccc1)c1ccccc1)Nc1cccc(Cl)c1`, the activation factor was 3.74 and the activity change, negative = activation was -274% (active).
For `CC(C)CNC(=O)c1ccccc1NC(=O)Nc1ccccc1`, the activation factor was determined as 0.949 and the activity change, negative = activation was 5.15% (inactive).
Turning to `CCc1ccc(NC(=O)c2sccc2-n2cccc2)cc1`, the activation factor is 1.04 and the activity change, negative = activation is -4.35% (inactive).
The like results for `Cc1cc(C)cc(NC(=O)NC2CCCCCCC2)c1` were, in that order, 3.37 and -237% (active).
On to `CC(C)=CCC/C(C)=C/CNC(=O)C[C@H]1C[C@H](C(=O)N(C(C)C)C(C)C)[C@@]2(C)c3[nH]c4ccc(Cl)cc4c3CCN2C1=O`, for which the activation factor was 1.25 and the activity change, negative = activation is -25.1% (inactive).
For `COC(=O)c1sccc1NC(=O)C12CC3CC(CC(C3)C1)C2`, in that order: 1.03 and -2.7% (inactive).
Turning to `COc1ccc(CNC(=O)C[C@H]2C[C@H](C(=O)N3CCOCC3)[C@@]3(C)c4[nH]c5cc(CCC(=O)N(C)C)ccc5c4CCN3C2=O)cc1OC`, the activation factor is 1.08 and the activity change, negative = activation is -8.2% (inactive).
Turning to `O=C(Nc1ccc(S(=O)(=O)N2CCCCCC2)cc1)C1CCCO1` (stereo unspecified), the activation factor is 0.946 and the activity change, negative = activation is 5.4% (inactive).
Take `NS(=O)(=O)c1ccc(N2N=C(c3ccccc3)CC2c2ccccc2)cc1` (stereo unspecified): the activation factor came out at 1.6 and the activity change, negative = activation is -59.6% (inactive).
The like results for `CC(=O)c1cccc(NC(=O)NC2CC3CCCC(C2)N3CC(C)C)c1` (stereo unspecified) were, in that order, 1.22 and -21.6% (inactive).
For `CCCCOC(=O)C1=C(C)NC2=C(C(=O)CCC2)C1c1cc(OC)ccc1OC` (stereo unspecified), in that order: 1.09 and -9.15% (inactive).
For `CNC(=O)Nc1ccc(Cl)cc1`, in that order: 1.26 and -26.3% (inactive).
For `O=C(c1cc(NC(=O)C23CC4CC(CC(C4)C2)C3)cc(NC(=O)C23CC4CC(CC(C4)C2)C3)c1)N1CCCCC1`, the activation factor is 2.06 and the activity change, negative = activation was -106% (active).
On to `COc1cc(-c2noc(CCC(N)=O)n2)cc(OC)c1OC`, for which the activation factor was found to be 0.884 and the activity change, negative = activation is 11.6% (inactive).
For `CN(c1cccc(NC(=O)Nc2cccc(Cl)c2)c1)S(C)(=O)=O`, in that order: 2.47 and -147% (active).
The like results for `O=C(Nc1cnn(Cc2ccccc2)c1)NC12CC3CC(CC(C3)C1)C2` were, in that order, 2.05 and -105% (active).
For `CSCC[C@H](NC(=O)C1CCN(S(=O)(=O)c2ccc(C)cc2C)CC1)c1nc2ccccc2[nH]1`, in that order: 2.02 and -102% (active).
For `CN(c1cccc(NC(=O)Nc2ccc(Cl)cc2)c1)S(C)(=O)=O`, the activation factor worked out at 1.91 and the activity change, negative = activation is -91.2% (inactive).
As for `COc1ccc(NC(=O)CCS(=O)(=O)c2cccc3nonc23)c(OC)c1`, the activation factor is 0.945 and the activity change, negative = activation was 5.5% (inactive).
On to `COc1cccc(NC(=O)NCCCCc2ccccc2)c1`, for which the activation factor came to 2.16 and the activity change, negative = activation was -116% (active).
Turning to `CCOc1ccc(-c2cc(CCCC(=O)NCCc3ccccc3)no2)cc1`, the activation factor turned out to be 1.07 and the activity change, negative = activation was -6.9% (inactive).
As to `Cc1csc(NC(=O)Nc2cccc(Cl)c2)n1`, the activation factor amounted to 1.11 and the activity change, negative = activation was -11.1% (inactive).
On to `COc1ccc(C2=NO[C@@H]3C(=O)N(c4cccc(C)c4C)C(=O)[C@H]23)cc1OC`, for which the activation factor is 0.93 and the activity change, negative = activation is 6.95% (inactive).
Turning to `C=CCNC(=O)c1nc2ccccc2s1`, the activation factor turned out to be 0.92 and the activity change, negative = activation was 8% (inactive).
Turning to `Clc1ccc(-n2nnnc2-c2cnc(-c3ccncc3)nc2-c2cccs2)cc1`, the activation factor amounted to 0.877 and the activity change, negative = activation was 12.4% (inactive).
The like results for `C=CCNc1nc(-c2sc(NC(C)=O)nc2C)cs1` were, in that order, 0.932 and 6.75% (inactive).
On to `CCOC(=O)c1c(C)[nH]c(C(=O)COC(=O)C2CC(=O)N(Cc3ccccc3)C2)c1C` (stereo unspecified), for which the activation factor stood at 0.964 and the activity change, negative = activation is 3.55% (inactive).
For `OCCCn1c(-c2ccccc2)n[nH]c1=S`, in that order: 1.02 and -1.9% (inactive).
For `CC(C)C(=O)Nc1nnc(SCC(=O)NCc2cccs2)s1`, in that order: 0.976 and 2.4% (inactive).
The like results for `O=C(Cc1ccccc1)NNC(=O)Nc1cccc(Cl)c1` were, in that order, 0.911 and 8.85% (inactive).
Turning to `CCOC(=O)C1=CN(Cc2cccc(F)c2)S(=O)(=O)NC1c1ccc(Br)cc1F` (stereo unspecified), the activation factor was 0.921 and the activity change, negative = activation is 7.85% (inactive).
On to `Cc1ccc(C)c(CN2CCC(n3nccc3NC(=O)CCCc3ccccc3)CC2)c1`, for which the activation factor stood at 2.31 and the activity change, negative = activation was -131% (active).
Consider `C[C@H](CO)N1C[C@H](C)[C@@H](CN(C)S(=O)(=O)c2ccccc2)Oc2ccc(NC(=O)NC3CCCCC3)cc2C1=O`, for which the activation factor is 2.79 and the activity change, negative = activation is -179% (active).
For `O=C(Nc1ccc(F)cc1)Nc1cccc(Br)c1`, in that order: 1.74 and -73.8% (inactive).
`Cc1cccc(C2=NN(c3ccccc3)[C@H](CO)[C@H]2c2ccc(F)cc2)c1`: the activation factor worked out at 1.73 and the activity change, negative = activation was -72.7% (inactive).
For `CCc1cc(Cn2nc(-c3ccccc3)cc2C(=O)NCc2cccc(C(F)(F)F)c2)on1`, in that order: 2.52 and -152% (active).
Consider `COc1ccc(-c2noc(CCC(=O)N3CCN(c4ccc(C(F)(F)F)cc4)CC3)n2)cc1`, for which the activation factor amounted to 1.05 and the activity change, negative = activation was -4.65% (inactive).
On to `O=C(C1CCCN1C(=O)c1cccs1)N1CCN(Cc2ccc3c(c2)OCO3)CC1` (stereo unspecified), for which the activation factor amounted to 0.924 and the activity change, negative = activation was 7.55% (inactive).
The like results for `O=C(CCCOc1ccccc1)Nc1nnc(C2CCCO2)s1` (stereo unspecified) were, in that order, 1.01 and -1.15% (inactive).
In the case of `Cc1ccc(-c2nn3c(C)nnc3s2)cc1NC(=O)c1ccc(-c2cccc(Cl)c2)o1`, the activation factor was 0.849 and the activity change, negative = activation was 15.2% (inactive).
The like results for `CC[C@]1(C(=O)OC)[C@H]2C(=O)N(C)C(=O)[C@H]2[C@H]2CN=C(SCc3ccc(C#N)cc3)N21` were, in that order, 1.07 and -6.55% (inactive).
